Source: PubChem (National Center for Advancing Translational Sciences (NCATS))
Nrf2 ARE act: activates Nrf2 signaling. AREc32 ARE-luciferase reporter (MCF7-derived line), luminescence, 24 h. Potency, µM (titrated, usually from 46.1 µM), inactives show at the highest dose activation, hits mostly activators. 410,000 tested, 0.31% active. AID 624171; note: potency is the fitted concentration of half-maximal effect; % of control where 0% means no effect; nearly all actives have a fitted effect of over 65% in size
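Nrf2 activation is followed as ARE-luciferase induction in the AREc32 line after one day of compound treatment; luminescence is read with Steady-Glo.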
D3 ag: agonists of human D3 dopamine receptor; P35462; D3R DiscoveRx beta-arrestin cells, luminescence, 90 min; max activation, %; 410,000 tested, 0.58% active; AID 652048; in the data active = max activation above about 30%; note: 0% is about no effect
Target sequence (P35462 whole entry, looked up): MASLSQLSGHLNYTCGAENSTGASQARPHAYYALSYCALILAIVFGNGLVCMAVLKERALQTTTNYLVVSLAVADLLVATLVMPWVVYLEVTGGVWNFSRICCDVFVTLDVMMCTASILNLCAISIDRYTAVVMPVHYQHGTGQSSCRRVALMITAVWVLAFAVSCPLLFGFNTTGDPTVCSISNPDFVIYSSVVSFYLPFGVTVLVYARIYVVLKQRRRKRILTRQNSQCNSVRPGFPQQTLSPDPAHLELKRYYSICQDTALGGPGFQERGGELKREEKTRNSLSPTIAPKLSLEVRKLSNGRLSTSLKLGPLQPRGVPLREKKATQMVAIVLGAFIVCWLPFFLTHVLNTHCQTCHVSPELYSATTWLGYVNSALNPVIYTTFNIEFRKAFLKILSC
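Cells at 1500/well, incubated overnight, then treated with pinned compounds (dopamine as control) for 90 min at 37 degrees C. DiscoveRx reagent added for 30 - 60 minutes at room temperature; luminescence read.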
D3 antag: antagonists of human D3 dopamine receptor; P35462; D3R cells, DiscoveRx beta-arrestin luminescence, antagonist mode; stronger effect = lower value; 360,000 tested, 2.5% active; max response, negative = inhibition, %; in the data active = max response below about -50%; inconclusive = no clear call, values can overlap the other calls; note: % is set by controls: 0 for no effect and ±100 for the full control effect
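Cells expressing the human receptor were seeded at 1500 cells/well, incubated overnight at 37 degrees C in 5% CO2, then exposed to library compounds with dopamine controls for 90 minutes at 37 degrees C before luminescent detection.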
GRP78 ERSR act: ER stress response induction in glioma. 420,000 tested, 0.02% active. U87-MG GRP78 promoter luciferase reporter, 16 h. Potency, µM, inactives show top-dose activation, most hits filed as activators; note: potency is the fitted concentration of half-maximal effect; series mostly up to about 76 µM; % of control where 0% means no effect; nearly all actives have a fitted effect of over 35% in size
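ERSR induction read as luciferase luminescence (Bright-Glo, 10 min at room temperature) in stably transfected human U87-MG glioma cells exposed to compounds for 16 h, using GRP78 as sensor.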
* marks the source's active call; other numbers are inactive results; ? = inconclusive; nt = no result given; ! = a repeat was not active. Most compounds without a hit are left out; they make up all but 3% or so of the library. Unless noted, calls come from the whole dose curve; as a rule, active = well fitted curve in the direction sought with a large enough effect; inconclusive = small, poorly fitted or top-dose-only effect, or another doubt; inactive = no such curve, though single readings can be large; an effect the other way counts as inactive or inconclusive.

SMILES | Nrf2 ARE act | D3 ag | D3 antag | GRP78 ERSR act
COc1cccc(NC(=O)OCCN2CCN(Cc3ccccc3)CCC2=O)c1 | 0% | 44* | 19 | -4%
c1ccc(CNc2ncnc3ccccc23)cc1 | -1% | 33*! | 22 | -2%
COc1[nH]c(/N=C/c2ccco2)c(C#N)c1C#N | nt | nt | nt | -3%
COc1ccc(OC)c(NC(=O)C(Cc2ccccc2)NS(=O)(=O)c2ccc3c(c2)CCC(=O)N3)c1 (configuration not stated) | 0% | -9 | nt | -2%
Cc1cc2nccc(/C=C/c3ccc(N(C)C)cc3)c2cc1C | nt | nt | nt | -2%
CCOc1ccc2nc(N(CCCN(C)C)C(=O)c3ccc(S(=O)(=O)N4CCc5ccccc5C4)cc3)sc2c1 | -2% | 1 | -1 | -11%
CCCc1nnc(NC(=O)c2nc(S(=O)(=O)Cc3ccc(C)cc3)ncc2Cl)s1 | 11% | -11 | -65* | -17%
O=[N+]([O-])c1cc([N+](=O)[O-])c2cc3ccccc3nc2c1 | ? | -28 | -80* | -6%
O=C(NCCCN1CCN(c2ccccc2F)CC1)C1CC(=O)N(C2CCCC2)C1 (configuration not stated) | 0% | 41* | -77* | -4%
O=C(COCc1cc(-c2cccs2)on1)Nc1cc(Cl)ccc1O | 3.5µM* | 4 | nt | -6%
CC(NC(=O)C1CCOCC1)c1nnc2n1CCN(Cc1ccc(F)cc1)CC2 (configuration not stated) | nt | nt | nt | 3%
COc1ccc(C(=O)N2CCOc3ccc(CN4CCN(c5ccccn5)CC4)cc3C2)o1 | nt | nt | nt | -2%
NCCc1cnc(-c2cccc(C(F)(F)F)c2)[nH]1 | nt | nt | nt | -6%
O=C(O)CN1C2=NCCCN2c2ccccc21 | -1% | -2 | -17 | -5%
CCOC(=O)Cc1csc(NC(=O)CSc2nnc(C)n2C)n1 | -1% | -2 | 15 | 4%
Cc1cc(C)n(/N=C/c2ccccc2O)c(=O)c1 | 0% | 7 | 3 | 3%
O=C(CN1CCN(C2CCCCC2)CC1)c1c[nH]c2ccccc12 | 2% | -2 | -69* | -2%
CC(C)c1ccc(NS(=O)(=O)c2ccc3[nH]cc(C(=O)NCC4CCCO4)c(=O)c3c2)cc1 (configuration not stated) | 0% | 0 | nt | -5%
O=C(Nc1cc(Cl)ccc1Cl)C1CC(=O)N(c2ccc(Br)cc2)C1 (configuration not stated) | 0% | -11 | -55* | -4%
Cc1cccc(/C=N/c2sc3c(c2C#N)CCN(Cc2ccccc2)C3)c1O | 0% | -16 | ? | 0%
CC1=NN(c2cccc(C(=O)O)c2)C(=O)/C1=C\C=C\c1ccco1 | ? | 1 | -4 | 15%
Cc1c(C(=O)N2CCCCC2)sc2ncnc(NCCc3ccccn3)c12 | nt | nt | nt | -4%
CCN1CCN(C(=S)c2ccc(Br)cc2)CC1 | 0% | -24 | -55* | -4%
CN(C)c1ccc(N=Cc2ccncc2)cc1 | nt | nt | nt | -1%
O=C(CN1C(=O)C2CCCCC2C1=O)Nc1ccccc1C(=O)O (configuration not stated) | 0% | -6 | 3 | -2%
SMILES | Nrf2 ARE act | D3 ag | D3 antag | GRP78 ERSR act
CCN1CCCC(CO)(Cc2ccccc2)C1 (configuration not stated) | 0% | -3 | 16 | -3%
O=C(NC(c1ccc(Cl)cc1)c1ccccn1)C1CCN(CCOc2ccc(Cl)cc2Cl)CC1 (configuration not stated) | -3% | -11 | -77* | -10%
Cc1cnc(CN2CCCC(C(=O)c3ccc4c5c(cccc35)CC4)C2)[nH]1 (configuration not stated) | 0% | -17 | -53* | -8%
C[C@H]1C[C@H]2[C@@H]3CCC4=CC(=O)C=C[C@]4(C)[C@H]3C(=O)C[C@]2(C)[C@@]1(O)C(=O)CO | nt | 1 | nt | nt
CO[C@H]1[C@H](NC(=O)c2ccsc2)c2ccccc2C12CCN(Cc1c(O)ccc3ccccc13)CC2 | nt | nt | nt | 1%
Cc1ccc2nc3n(c2c1)CCCN3 | 3% | 0 | -59* | 0%
CC(C)(C)OC(=O)N(CCc1ccccc1)Cc1ccc(OCc2cccc(NC(=O)C3CCCC3)c2)cc1 | 4% | 4 | 6 | -2%
CCC1CN(CCNC(=O)c2cccc(C(=O)OC)c2)Cc2cc(OC)ccc2O1 (configuration not stated) | nt | nt | nt | -2%
COc1ccnc(CSC(N)=Nc2cccc(C(F)(F)F)c2)c1 | 7% | -23 | -51* | 2%
Cc1c(N=Cc2c(O)n(C)c(=O)c3ccccc23)c(=O)n(-c2ccccc2)n1C | 0% | 33* | 42 | -4%
CC1CCN(CCC(=O)Nc2ccc3c(c2)CCC3)CC1 | 0% | -30 | -59* | -3%
COc1ccccc1Nc1ccc(C(=O)O)cc1[N+](=O)[O-] | 2% | -17 | -59* | 0%
Cc1ccccc1Cc1c(C)nc2c(C(=O)NCc3ccc4c(c3)OCO4)cnn2c1C | 0% | -22 | -81* | -5%
CC(NC(=O)COC(=O)/C=C/c1ccco1)c1ccccc1 (configuration not stated) | 13µM* | 9 | 3 | -3%
CCc1ccccc1NC(=S)N(CCN(C)C)C(C)c1ccco1 (configuration not stated) | -1% | -4 | -146* | 1%
Cc1sc2nc(SCCN(C)C)n(-c3ccccc3)c(=O)c2c1-c1ccc(F)cc1 | 3% | -15 | -69* | -4%
COc1ccccc1-c1cc(C(=O)N/N=C/c2cccs2)c2ccccc2n1 | 0% | -31 | -78* | -3%
CCSc1nnc(NC(=O)c2cc(=O)c3cc(C)ccc3o2)s1 | -1% | -12 | nt | 0%
CC(C)(CO)NC(=O)c1cnn(-c2ncc3c(n2)-c2ccccc2CC3)c1C1CC1 | nt | nt | nt | 6%
O=c1ccc2ccccc2c2ccccc12 | ? | -11 | -79* | -10%
Cc1cc(C(C)(C)C)ccc1OCCN1CCCC1 | -1% | 0 | -64* | 0%
Cc1cccc(NC2=C/C(=N/S(=O)(=O)c3cccs3)c3ccccc3C2=O)c1 | 8% | -15 | -93* | 5%
COc1ccc(CNC(=O)c2cnn(-c3nccc(-c4ccco4)n3)c2C)cc1OC | nt | nt | nt | 3%
CC(C)(Oc1ccc(Cl)cc1)C(=O)NC1CCN(Cc2ccccc2)CC1 | 0% | -28 | -82* | -4%
CC1CN(CCCCOc2ccc(C(C)C)cc2)CC(C)O1 (configuration not stated) | 1% | -8 | -63* | -2%
SMILES | Nrf2 ARE act | D3 ag | D3 antag | GRP78 ERSR act
CCNC(=O)C1(C)CCCN(Cc2csc(-c3ccc(Cl)cc3)n2)C1 (configuration not stated) | 12% | -14 | -20 | -5%
CCCCC/C=C\CCC(=O)N[C@H]1[C@H](Oc2c3cc4cc2Oc2ccc(cc2Cl)[C@@H](O[C@@H]2O[C@H](CO)[C@@H](O)[C@H](O)[C@H]2NC(C)=O)[C@@H]2NC(=O)[C@H](NC(=O)[C@@H]4NC(=O)[C@H]4NC(=O)[C@@H](Cc5ccc(c(Cl)c5)O3)NC(=O)[C@H](N)c3ccc(O)c(c3)Oc3cc(O)cc4c3)c3ccc(O)c(c3)-c3c(O[C@H]4O[C@H](CO)[C@@H](O)[C@H](O)[C@@H]4O)cc(O)cc3[C@@H](C(=O)O)NC2=O)O[C@H](CO)[C@@H](O)[C@@H]1O | nt | -17 | nt | nt
COc1cccc(N2CC(C)Cn3c2nc2c3c(=O)n(CCN3CCOCC3)c(=O)n2C)c1 (configuration not stated) | 0% | -5 | -64* | -3%
COc1cccc(NC(c2nnc(-c3ccccc3)o2)c2ccc(F)cc2Cl)c1 (configuration not stated) | 2% | 12 | nt | -5%
O=C(Nc1ccn(CCCNCc2cccc3ccccc23)c(=O)n1)OCc1ccccc1 | -3% | -14 | -51* | -1%
CC1=C(/C=C/C(C)=C/C=C/C(C)=C/C(=O)O)C(C)(C)CCC1O (configuration not stated) | nt | nt | nt | -4%
Cc1ccc(NC(=O)CN2C(=O)C(c3ccccc3)=NC23CCCCC3)cc1C | 0% | 3 | nt | nt
